This is part of a sample that, as a whole, favours compounds with a hit. Of some 83,000 tested, about 20% had one in any assay.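 48-hour exposure, single concentration, 96-well plates; percent growth endpoint where 0 means no net growth. Active: below 10.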 Unmarked numbers belong to inactive results. The source made the active and inactive calls.
Assays:
Assay in all cases: NCI-60 one-dose screen, 48 h (100 = growth as untreated, 0 = no growth, -100 = all killed)
Conditions in all cases: 10 µM unless noted
HCT-15 colon = system: HCT-15 colon
HT29 colon = system: HT29 colon
SNB-75 CNS = system: SNB-75 CNS
SNB-19 CNS = system: SNB-19 CNS
U251 CNS = system: U251 CNS
PC-3 prostate = system: PC-3 prostate
SK-MEL-5 melanoma = system: SK-MEL-5 melanoma
UACC-62 melanoma = system: UACC-62 melanoma
LOX IMVI melanoma = system: LOX IMVI melanoma
SK-MEL-28 melanoma = system: SK-MEL-28 melanoma

| SMILES | growth (HCT-15 colon) | growth (HT29 colon) | growth (SNB-75 CNS) | growth (SNB-19 CNS) | growth (U251 CNS) | growth (PC-3 prostate) | growth (SK-MEL-5 melanoma) | growth (UACC-62 melanoma) | growth (LOX IMVI melanoma) | growth (SK-MEL-28 melanoma) |
| --- | --- | --- | --- | --- | --- | --- | --- | --- | --- | --- |
| Cc1ccc(O)c(C(=O)O)c1 | 104% | 102% | 107% | 109% | 92.6% | 104% | 105% | 104% | 101% | 114% |
| COc1cc(OC)cc(C2C3=C(COC3=O)Nc3cc(OC)ccc32)c1 (stereo not given) | 11.3% | 0.152% (active) | 40.7% | 36.2% | 16.2% | 29.3% | -24.3% (active) | 36% | 25.8% | 63.5% |
| COc1ccccc1/C=N/NC1=NC2C(N1)N(C)C(=O)N2C (stereo not given) | 104% | 111% | 83.4% | 104% | 99.2% | 95.4% | 100% | 100% | 99.5% | 103% |
| CC(C)(O)C1CCCN1C(=O)c1ccccc1I (stereo not given) | 98.7% | 95.4% | 100% | 78.2% | 98.3% | 80.7% | 92.9% | 64.3% | 101% | 105% |
| Nc1cc(N)c2cccnc2c1O | 83.7% | 87.4% | 104% | 64.2% | 68.3% | 80.7% | 62.9% | 43% | 42.3% | 73.6% |
| N#C/C(=C\c1ccc(Br)cc1)n1nnc2cccc(F)c21 | 1.81% (active) | 11.8% | -24.8% (active) | 25.6% | 15.6% | 29% | 1.82% (active) | 22.7% | -56.3% (active) | 49.5% |
| CC(C)(C)CC(C)(C)Nc1c(-c2ccc(C(F)(F)F)cc2)nc2cnccn12 | 73.8% | 57.4% | 81.1% | 91.8% | 93% | 68.5% | 90% | 72.9% | 97.6% | 93.9% |
| COc1cccc2cc(-c3cc4ccccc4[nH]3)/c(=N/C(=S)Nc3ccc(C)cc3)oc12 | 72% | 86.3% | -8.91% (active) | 52.8% | 74.9% | 55.6% | 73.8% | 65.7% | 71.2% | 78.4% |
| C=C1C(=O)O[C@H]2[C@H]1CC/C(COC(=O)NCCc1c[nH]c3ccc(Cl)cc13)=C\CC[C@@]1(C)O[C@@H]21 | -66.6% (active) | -73.6% (active) | -54.6% (active) | 32.4% | -41.4% (active) | 1.04% (active) | -15.2% (active) | -51.7% (active) | -82.4% (active) | -71.9% (active) |
| COc1cccc(/C=C2\COc3ccc(-c4ccccc4)cc3C2=O)c1 | -36.9% (active) | 12.9% | 10.9% | 64.7% | -56.1% (active) | 19.4% | 24% | 38% | -85.5% (active) | -36.5% (active) |
| O=c1[nH]nc(-c2ccc(Br)cc2)cc1Cc1ccc(O)cc1 | 105% | 103% | 91.9% | 81.2% | 105% | 80.4% | 87.1% | 85.6% | 97.4% | 104% |
| O=C(O)CNC(=O)CN1C(=O)c2ccccc2C1=O | 105% | 110% | 90.4% | 108% | 96.8% | 84.1% | 99.6% | 108% | 95% | 103% |
| CC(=O)O[C@H]1CC[C@@]2(C)[C@@H](CC[C@@H]3[C@@H]2CC[C@@]2(C)[C@H]3CC[C@]2(O)C(C)=O)C1 | 102% | 107% | 94.9% | 102% | 94% | 95.7% | 94% | 91% | 99.2% | 103% |
| COc1ccc(CC(C)=C(c2ccc(OCCN(C)C)cc2)c2ccc(OCCN(C)C)cc2)cc1 | 62.8% | 39% | 81.6% | 80.1% | 55.3% | 70.8% | 84.2% | 39.1% | 71.5% | 71.5% |
| O=S(=O)(c1ccc(N/N=C\c2ccccc2)cc1)c1ccc(N/N=C/c2ccccc2)cc1 | 88.7% | 54.7% | 87% | 81.4% | 66.6% | 55.7% | 74.7% | 70.8% | 63.4% | 75.6% |
| CCCCCCOc1ccc(/C=N/Nc2cc(C)nc3ccc(Br)cc23)cc1 | -83.5% (active) | -65.5% (active) | -94.5% (active) | -73.7% (active) | -64.8% (active) | -73% (active) | 47.3% | 25.8% | -94.1% (active) | -81.9% (active) |
| CC(=O)Nc1ccc(S(=O)(=O)NC2CCCCC2)cc1 | 95.9% | 95.4% | 86.3% | 96.2% | 91% | 94.6% | 98.2% | 91.4% | 95.8% | 98.3% |
| COc1ccc(-c2nc(SCCC(C)C)nc(N/N=C(/C)c3ccc(C)cc3)c2C#N)cc1 | 92.9% | 112% | 84% | 86.8% | 103% | 85.8% | 94.3% | 87.4% | 91% | 103% |
| CCNC(=S)NNC(=O)c1cc2ccc1CCc1ccc(cc1)CC2 | 96.7% | 104% | 89.8% | 100% | 101% | 91.1% | 96.7% | 93.4% | 102% | 101% |
| O=C(Nc1nc2ccc(S(=O)(=O)Nc3ccc(C4(C(F)(F)F)CC4)cc3)cc2[nH]1)c1cnccn1 | 29.5% | 15.6% | -27.1% (active) | 40.3% | 38% | 27.7% | 26.1% | 40% | 38.3% | 57.2% |
| O=C1NC(=S)NC(=O)C1=Cc1cccc(C=C2C(=O)NC(=S)NC2=O)c1 | 105% | 104% | 98.9% | 98.9% | 114% | 104% | 100% | 101% | 102% | 110% |
| CCCN=C(N)c1ccc(NC(=O)c2ccc(C(=O)Nc3ccc(C(N)=NCCC)cc3)cc2)cc1 | 99.7% | 102% | 78.1% | 105% | 107% | 90.8% | 27.2% | 90.2% | 108% | 110% |
| Brc1ccc(C2CC(c3cccc(Nc4ccncc4)c3)=NN2c2ccccc2)cc1 (stereo not given) | 13.5% | 4.59% (active) | 79.6% | 94.3% | 32.1% | 52.4% | 82.2% | 98.6% | 53.4% | 73.3% |
| O=S(=O)(O)c1cc(O)c2c(N=Nc3ccc(Nc4ccccc4)c4c(S(=O)(=O)O)cccc34)cc(S(=O)(=O)O)cc2c1 | 99.1% | 107% | 96.2% | 103% | 102% | 95% | 109% | 105% | 96.5% | 111% |
| Cc1ccc(C2CC(c3cccc(Nc4ccncc4)c3)=NN2c2cc(Cl)cc(Cl)c2)cc1 (stereo not given) | -65.6% (active) | -7.29% (active) | 70.2% | 84.9% | -48.8% (active) | 33.8% | 68.8% | 99.4% | -87.3% (active) | -72.7% (active) |
| COc1ccc(-c2cnc(N)nc2-c2ccc(OC)cc2O)cc1 | 101% | 85.6% | 91.5% | 99.6% | 92.2% | 92% | 104% | 93.4% | 86.1% | 104% |
| COc1ccc(Nc2nc(N)nc3c2CCc2occc2-3)cc1 | 92% | 87% | 95% | 99.4% | 103% | 90.4% | 94.6% | 93.9% | 93.1% | 106% |

— PubChem BioAssay (NCI)
